Hit rate of the full screen: of about 69,000 compounds, about 8,600 (12%) showed an effect of 50% or more. The sample holds strong results, similar compounds and a random draw of the others, so the mix is not that of the screen.

The test relates to Plasmodium berghei. The experiment in a line: Screen against P. berghei liver stage (PbLuc), transformed with Luciferase, at 10uM. The class given is functional, HepG2. Particulars: tested at 10 uM.
On to `Cc1cnn(CC2CN(c3nc4ccccc4o3)CCO2)c1` (stereo not drawn), for which the INHIBITION came out at 44.1%. In the case of `CCCn1cc(NC(=O)c2cccnc2O)ccc1=O` it was 58.5%; in that of `COc1c(C2CC(=O)Nc3[nH]ncc32)cc2c(c1OC)OCO2` (stereo not drawn), 7.38%.

`Cc1cc(C)n(C2=NC(NCCC(C)C)c3c(sc4c3CCCC4)N2)n1` (stereo not drawn): the INHIBITION was found to be 90.5%.

In the case of `Cc1nc(-c2ccccc2)n(CC(=O)NC(C)C)n1`, the INHIBITION turned out to be 31.2%. As to `CN(C)C(=O)COC1COC2(CCN(CC3CC3)CC2)C1` (stereo not drawn), the INHIBITION is reported as 37.6%. Take `Cc1ccccc1-c1cc(CC2(C(=O)O)CCOCC2)on1`: the INHIBITION is -21.4%. In the case of `O=C([C@@H]1CSCN1)N1CC2(CCNCC2)c2cc(Cl)ccc21`, the INHIBITION was 38.5%. The figure for `Cc1cc(CN2CCC(C(=O)O)(n3ccc(-c4ccco4)n3)CC2)on1` is 1.48%. For the compound `COCCCN1CCCC1c1noc(C2CC2)n1` (stereo not drawn), the INHIBITION was 2.97%. In the case of `COCC1COCCC12CCN(C(=O)CC1Cc3ccccc3C1)CC2` (stereo not drawn), the INHIBITION turned out to be 23.6%. As for `Cc1ccc(-c2nc(CN3CCCC(Cn4cncn4)C3)cs2)o1` (stereo not drawn), the INHIBITION stood at -7.35%. For the compound `CN1C(=O)CCC12CCN(Cc1ccco1)CC2`, the INHIBITION is 16.1%. As to `CCC(CC)C(=O)NCc1cnn(CC)c1`, the INHIBITION is 20.1%. Consider `CC1(C)CN=C(N2CCN(CC3CCOC3)CC2)S1` (stereo not drawn), for which the INHIBITION was found to be 32%. In the case of `Cc1cnn(CC(C)NCc2ccc(-n3cccn3)cc2)c1` (stereo not drawn), the INHIBITION was -1.58%. In the case of `CC(C)NC(=O)[C@H]1C[C@@H]2[C@@H](C1)OCCN2CC1CC1` it was 48.2%; in that of `Cn1cc(N2CC3(CCN(Cc4cccnc4)CC3)OCC2=O)cn1`, 22.9%. In the case of `CNc1cncc(C2CCCN2C(=O)c2ccc3oc(C)cc3c2)n1` (stereo not drawn) it was 6.81%. Consider `CN(Cc1ccc(F)cc1)C(=O)NCc1nnc2n1CCC2`, for which the INHIBITION is -21.8%.

Regarding `Cn1cc(S(=O)(=O)N2CCCC2Cn2ccnc2)cc1C(N)=O` (stereo not drawn), the INHIBITION is on record as 39.9%.

For `CN(C)c1cc(CNC(=O)c2cc(F)ccc2F)ccn1`, the INHIBITION is recorded as -2.53%.

Take `CCOCCN1CCN(Cc2nnc(C3CC3)o2)CC1C` (stereo not drawn): the INHIBITION is reported as 74.2%. `CC(Cn1cncc1-c1cnn(C2CCCCC2)c1)N1CCCCC1` (stereo not drawn): the INHIBITION stood at -1.9%. In the case of `CN(C)C(=O)c1sc2ncccc2c1C1CNCCO1` (stereo not drawn) it was 12.8%.

`COc1cccc(CCC2CCCN(C(=O)c3ccc(OC)o3)C2)c1` (stereo not drawn): the INHIBITION is recorded as 68.3%. In the case of `CC(C(=O)Nc1ccc(Cl)cn1)n1ccc(C(F)(F)F)n1` (stereo not drawn) it was 42.4%; in that of `COCC(=O)N1CCc2c(nnn2C)C1COCCN1CCCC1` (stereo not drawn), 29%; in that of `O=C(Nc1cccnc1)C1=NN(c2ccccc2)C(=O)CN1`, -141%. On to `Cc1cccc(COC[C@@]23CCC[C@@H]2CN(S(=O)(=O)N(C)C)C3)n1`, for which the INHIBITION amounted to 52.6%.

As to `O=C(c1ccnc(NC2CC2)c1)N1CCCC1c1cccc(Br)c1` (stereo not drawn), the INHIBITION was -96.5%. Regarding `O=C(Cc1n[nH]c2ccccc12)N1CCC(Nc2cccnn2)CC1`, the INHIBITION was determined as 49.3%.

In the case of `CS(=O)(=O)NCCC1CCCCN1C(=O)NCc1ccccn1` (stereo not drawn), the INHIBITION is given as 4.13%. In the case of `Cc1c(C2N3CC4(C)CN2CC(C)(C3)C4=O)[nH]c(=O)[nH]c1=O` (stereo not drawn) it was 46.6%. The figure for `CC(=O)c1ccc(N2CCC3(CCC(=O)N(CCCO)C3)CC2)nc1` is 30.9%. Turning to `CCc1nc(C2CCCN2Cc2nnc(CC)o2)no1` (stereo not drawn), the INHIBITION stood at -0.219%. Turning to `COc1ccc(C)cc1C1(CNc2cncc(Cl)n2)CCOCC1`, the INHIBITION stood at -60.3%. With `CCN1CCC2(CC1)OCCN2C(=O)c1ccc(OC)c(Cl)c1`, the INHIBITION is reported as 45%.

As for `O=C1OCCN1CCSc1nnnn1C1CCOCC1`, the INHIBITION stood at 54.5%. Turning to `OCC1(Cc2cccc(Cl)c2)CCCN(c2ncccn2)C1` (stereo not drawn), the INHIBITION stood at 11.4%. `Cc1ccc(C2CN(CCCS(=O)(=O)C(C)C)CCO2)c(C)c1` (stereo not drawn): the INHIBITION is given as -20.3%. On to `CN(Cc1nccn1C)C1CCN(CCc2ccccn2)CC1`, for which the INHIBITION is -3.2%. On to `O=C(COc1ccc(Cl)cc1Cl)N1CCCSCC1CN1CCOCC1` (stereo not drawn), for which the INHIBITION came to 60.1%. The figure for `O=C(c1cc2c(s1)CCC2)N1CCN(c2cnccn2)CC1` is -8.66%; for `CCSC(C)C(=O)N1CCC(c2nn(C)c(=O)n2-c2ccccc2)CC1` (stereo not drawn) it is 63.7%. For the compound `O=C(c1cnn(-c2ccccc2F)c1)N1CCN(CCO)CC1`, the INHIBITION was -10.3%.

`Cn1cc(CCNC(=O)N2CCCC(Cc3nccn3C)C2)cn1` (stereo not drawn): the INHIBITION is reported as 33%. For `c1ccc(Cc2noc(CN3CCc4cncnc4C3)n2)cc1`, the INHIBITION was 19.6%. As to `Cc1ncc(-c2ccnc(N[C@@H](C)CO)n2)c(C2CCCCC2)n1`, the INHIBITION came out at 47.1%. Take `Cc1nc(CN2CCO[C@@H]3CN(Cc4ccccn4)CC[C@@H]3C2)cs1`: the INHIBITION came to 42.3%. Regarding `Cc1csc(N2CCN(C(=O)C(C(C)C)n3cncn3)CC2)n1` (stereo not drawn), the INHIBITION is 17.4%. For the compound `CC1CN(Cc2nccn2C)CCN1c1ccc2nncn2n1` (stereo not drawn), the INHIBITION was 57.4%.

`CCc1nc(CNC(C)(CO)C2CCCCC2)no1` (stereo not drawn): the INHIBITION worked out at 37.4%. As for `CN(C)CCOCc1cncc2c1CCN(C1CCOCC1)C2`, the INHIBITION is reported as 12.6%. The figure for `O=C(C1CCCN(Cc2cccnc2)C1)N1CCc2sccc2C1` (stereo not drawn) is 55.5%. In the case of `O=C(Cc1cccnc1)N1CCC2(CCN(CC3CCCCC3)C2)CC1` it was 26.4%. As to `NC(=O)NCCC(=O)NCc1nn(-c2ccccc2)c2c1CCC2`, the INHIBITION came to 15.115%. With `COc1ncc(CN(C)C(C)c2cccnc2)cn1` (stereo not drawn), the INHIBITION was 5.85%. For the compound `c1cncc(N2CCO[C@H]3CN(CC4CCOC4)C[C@H]32)c1` (stereo partly drawn), the INHIBITION is listed as 62%.

On to `CCOc1ccc(CN(CCC#N)CCN2CCOCC2)cc1OC`, for which the INHIBITION turned out to be 55.4%. `COc1ccc(C(=O)C2CCCN(Cc3cnn(C)c3C)C2)c(OC)c1` (stereo not drawn): the INHIBITION is given as 14.3%. Consider `O=c1ccc2c(n1CCN1CCCC1)CCN(c1ncccn1)CC2`, for which the INHIBITION is reported as 29.5%.

`O=C(NC1CC1)[C@@H]1CCO[C@@H]2CCN(Cc3ccsc3)C[C@H]21`: the INHIBITION came out at 27.3%. Turning to `CCc1cc(-c2cc[nH]n2)nc(N2CCCC2)n1`, the INHIBITION is listed as 14.6%. On to `O=C(NCCC1COc2ccccc2O1)c1ccc(-c2cc[nH]n2)nc1` (stereo not drawn), for which the INHIBITION is reported as -21.6%. Regarding `CN(C)C[C@H]1OC[C@@H]2CCN(C(=O)c3ccc[nH]3)C[C@@H]21`, the INHIBITION is listed as 29.8%. Regarding `CCN(CC)C(=O)Cn1ccc2cc(NC(=O)COC)ccc21`, the INHIBITION was -7.267%. As for `CC(C)n1cc(CN(Cc2ccsc2)CC2CCCO2)cn1` (stereo not drawn), the INHIBITION was 12.9%.

Source of the values: ChEMBL document CHEMBL4513216, “Probing the Open Global Health Chemical Diversity Library for Multistage-Active Starting Points for Next-Generation Antimalarials” (ACS Infect Dis, 2020).
